Screening data: PubChem BioAssay, several laboratories
In the library only some 7.2% were active in any assay of this set; here they are far more common.
Efflux pump mplx = inhibitors of Candida efflux pumps in yeast, primary screen, S. cerevisiae, Nile Red, multiplex | 0.44% of 330,000 active | S. cerevisiae Candida pump triplex | inhibition, % at 10 µM;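 active = plate passing quality check with inhibition over a set limit, or well fluorescence over plate mean plus 4 SD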;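 also: Nile Red retained in pooled yeast measured as flow cytometry median fluorescence; 0% = buffer negative control and 100% = Enniatin B positive control; higher means more Nile Red kept so more efflux inhibition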
Mot1-301 SUMO = yeast Mot1-301 growth rescue at high temperature, primary screen, SUMOylation pathway inhibitor project, S. cerevisiae, ATP luminescence, 38.5C | S. cerevisiae Mot1-301 growth rescue; percent above DMSO median, 100 means doubled | growth rescue, % at 18.8 µM | 1% of 320,000 active | AID 2716, 2010;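 active = every valid replicate shows activation above 250% relative to neutral control wells; inactive = the rest, any valid replicate at or below 250%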;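 also: OY570 slx delta 5 strain wells were the positive control but not used for scaling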
AHR act = AHR activators, primary screen, cell-based, luminescence, luciferase reporter, human; AHR-responsive luciferase reporter cells; activation, % at 5 µM; 2.5% of 320,000 active; in the data active = activation above about 47%;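 also: 0% = vehicle wells and 100% = reference agonist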
VLA-4 inh = inhibition in human VLA-4 binding assay, primary screen, VLA-4 allosteric modulator project, MLPCN library, flow cytometry, VLA-4 expressing cells | Integrin alpha-4 (Homo sapiens), P13612 | ligand binding flow cytometry | inhibition, % (about 7 µM as worked out from the volumes in the protocol) | 0.2% of 330,000 active | AID 2557, 2010; in the data active = inhibition above about 50%
Bfl-1 A1 inh = caspase 3/7 activation in MEF A1-2A-BIM cells, primary screen, A1 inhibitor project, cell-based, luminescence, HTS. AID 2462, 2010. 0.066% of 330,000 active. caspase activation, % (test concentration not listed). Caspase-Glo 3/7 luminescence, 3 h; percent of clofoctol response, vehicle zero;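 active = over half of replicate activation scores above 10%, or exactly half above 10 with the replicate mean above 10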
ALR H2O2 inh = inhibitors of human ALR sulfhydryl oxidase, primary screen, biochemical, H2O2 detection, HRP-luminol luminescence, single point. purified ALR, DTT oxidation. inhibition, % (test concentration not listed). 3.8% of 290,000 active. AID 485317, 2010;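 active = mean replicate inhibition above about 79%, with every replicate also reaching it, limit read from the data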
Target sequence (P55789 whole entry, looked up): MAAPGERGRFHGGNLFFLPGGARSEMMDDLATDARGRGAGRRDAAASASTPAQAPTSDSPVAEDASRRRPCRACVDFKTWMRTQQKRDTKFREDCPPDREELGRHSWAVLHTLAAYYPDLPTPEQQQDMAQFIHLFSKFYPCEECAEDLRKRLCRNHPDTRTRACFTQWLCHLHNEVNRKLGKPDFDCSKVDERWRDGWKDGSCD
* hit, by the source's call; ? = inconclusive; nt = no result shown.

SMILES	Efflux pump mplx	Mot1-301 SUMO	AHR act	VLA-4 inh	Bfl-1 A1 inh	ALR H2O2 inh
O/N=C/c1cn(-c2ccccc2)nc1-c1cccnc1	0	-13	51*	-3	0	11
C=CCNC(=S)N(C1CCCCC1)C1CCCCC1	0	18	-2	11	1	0
COc1cc(C#Cc2c(-c3cncn3C)n(C)c3ccc(-c4ccc(OC)c(OC)c4)cc23)cc(OC)c1	0	12	68*	-8	0	-6
CCn1c(NC(=O)c2ccccc2)nc2ccccc21	0	-1	45	3	-1	-8
C=CCOC(=O)C1=C(C)NC(SCC(=O)Nc2ccc(C)c(Cl)c2)=C(C#N)C1c1ccco1 (stereo not drawn)	0	-2	2	-26	-1	98*
Cc1cccc(Nc2c(-c3ccc(N4CCOCC4)cc3)nc3ncccn23)c1	0	-1	4	22	-1	95*
C/C(=N\NC(=O)c1cc(C)oc1C)c1ccc(N2CCOCC2)cc1	0	16	16	10	1	83*
CCCCOc1ccccc1N	0	1	2	6	0	-9
N#CC1(NC(=O)COC(=O)/C=C/c2ccc3ccccc3n2)CCCCC1	0	363	19	17	2	5
Cc1ccc(S(=O)(=O)N(C)Cc2ccccc2)cc1C(=O)N1CCCCC1	0	336*	1	-12	1	0
CCCOc1cccc(C2C(C(=O)c3ccc(C)o3)=C(O)C(=O)N2CCN2CCOCC2)c1 (stereo not drawn)	0	-24	-1	-4	-1	6
CCn1c(-c2cc(OC)c(OC)c(OC)c2)n[nH]c1=S	0	-6	4	3	1	97*
COc1ccccc1CNC(=O)CSc1ccc(-c2ccncc2)nn1	0	294	36	-4	0	1
O=C(c1cc(COc2cccc(C(F)(F)F)c2)on1)N1CCC(c2ccccc2)CC1	0	-2	-1	-11	1	-2
COc1cc(CC(=O)OCc2ccccc2F)cc(OC)c1OC	0	168	1	11	0	-5
CCOc1cc(/C=C(\C#N)C(=O)Nc2ccccc2C(=O)O)ccc1OC(=O)c1ccc(C)cc1	0	-35	1	-1	?	6
Cn1c(O)c(C=Nc2ccc(Br)cc2)sc1=O	0	-2	63*	2	-6	-9
O=C(Nc1nc2ccccc2[nH]1)c1ccc(F)cc1	1	-13	11	3	-14	-2
O=C(O)c1cccc2c1C(=O)c1ccc(-c3ccc(F)cc3OCc3ccccc3)cc1S2(=O)=O	0	7	2	6	0	98*
CN(C)c1cccc(C(=O)OCC(=O)NC(=O)NCc2ccccc2)c1	0	1	-1	1	1	-5
C=CCn1c(SCC(=O)NC2CCCC2)nc2c([nH]c3ccccc32)c1=O	0	3	63*	11	0	1
NC(=O)c1c(NC(=O)c2ccccc2C(=O)O)sc2c1CCCC2	0	-5	2	18	1	19
CCOc1ccccc1N1C(=O)CC(N(O)c2ccccc2)C1=O (stereo not drawn)	0	4	3	33	0	95*
CC(C)(C)c1ccc(C(=O)CC(Sc2ccc(Cl)cc2)C(=O)O)cc1 (stereo not drawn)	0	533*	-2	8	2	98*
Cc1c(NS(=O)(=O)c2cc(C(=O)NCC3CCCO3)cc(Cl)c2Cl)c(=O)n(-c2ccccc2)n1C (stereo not drawn)	0	-2	31	4	1	4
SMILES	Efflux pump mplx	Mot1-301 SUMO	AHR act	VLA-4 inh	Bfl-1 A1 inh	ALR H2O2 inh
Cc1ccc2nc(-c3ccncc3)c(Nc3ccccc3)n2c1	0	-2	4	5	0	3
COC(=O)C1=C(CSc2nc3ccccc3o2)NC(=O)NC1c1cc(C)ccc1C (stereo not drawn)	0	-22	3	6	2	-2
COc1ccc(S(N)(=O)=O)cc1-c1nnc2c3ccccc3c(C)nn12	0	304*	1	5	0	-14
CCNS(=O)(=O)c1ccc(C(=O)OCc2cc(=O)oc3cc(OC)ccc23)cc1	0	25	2	-11	0	2
CC1CCc2nc(/C(C#N)=C/c3cccnc3)sc2C1 (stereo not drawn)	0	7	22	2	1	97*
Cc1cccc(OCC(O)CN2CCOCC2)c1 (stereo not drawn)	0	6	nt	1	1	-3
Oc1ccccc1C1NN=C(c2ccccc2)S1 (stereo not drawn)	0	-13	41	10	-8	-3
COc1ccc(-n2c(Cc3cccn3C)nnc2SCC(=O)Nc2cccc(OC)c2)cc1	0	11	6	-2	0	17
Cc1ccc(/C=N/Nc2nnc(Cl)c3ccccc23)cc1	0	11	61*	-3	-6	12
Cc1ccc(-n2c(-c3ccc(Cl)cc3Cl)n[nH]c2=S)cc1	0	-8	4	-17	-1	nt
COc1cccc(-c2nc(CS(=O)(=O)CC(=O)NCCCOC(C)C)c(C)o2)c1	0	46	3	18	0	94*
Oc1ccc(Br)cc1Cn1nnc2ccccc21	0	-9	-2	9	0	nt
CCOC(=O)c1[nH]c(C)c(C(=O)OCC(=O)N(Cc2ccccc2)C(C)C)c1C	0	122	0	3	0	1
COc1ccc(NC(=O)CSc2nnc(C)n2Cc2ccccc2)cc1	0	-12	-1	-4	0	-1
NNC(=O)CN1CCCc2ccccc21	0	85	71*	-6	-2	44
NNC(=O)COc1ccc2oc3c(c2c1)CCCC3	0	-9	68*	8	0	nt
COc1ccc(-c2nc(CSCC(=O)NC3CCN(Cc4ccccc4)CC3)c(C)o2)cc1OC	0	11	0	15	1	99*
Cc1c(O)cc2c(c1O)C(=O)CC(c1ccccc1)O2 (stereo not drawn)	0	-17	79*	-19	0	2
O=C(CSc1nc2ccccc2s1)NC1CCCc2ccccc21 (stereo not drawn)	0	18	45	-8	0	nt
CCCNS(=O)(=O)c1cccc(C(=O)NC2CCCc3ccccc32)c1 (stereo not drawn)	0	-16	0	3	1	3
COCCCn1cnnc1SCc1nc2sc(C(C)=O)c(C)c2c(=O)[nH]1	0	16	5	-3	0	0
